The list is not random: actives were taken first. Their share in the collection is about 32%.
CYP2C9 activ – CYP2C9 (human) activation | P11712 | recombinant CYP2C9, luciferin-H conversion, luminescence; stronger effect = higher value; factor 1 = untreated enzyme, 0 = blocked | activation factor at 5 µM | hit rate 1.4% among 96,000 | AID 1024;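 active = activation factor of 2 or more for CYP2C9 at a 5 µM dose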
CYP2C19 inhib – inhibitors of human CYP2C19 | P33261 | CYP2C19 Supersomes, luciferin-H EGE luminescence, 30 min | inhibition, % at 5 µM | hit rate 21% among 96,000 | AID 778;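 active = CYP2C19 inhibition above a set limit at 5 µM in the primary screen, cut at about 50% in these data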
Target sequence (P33261 whole entry, looked up): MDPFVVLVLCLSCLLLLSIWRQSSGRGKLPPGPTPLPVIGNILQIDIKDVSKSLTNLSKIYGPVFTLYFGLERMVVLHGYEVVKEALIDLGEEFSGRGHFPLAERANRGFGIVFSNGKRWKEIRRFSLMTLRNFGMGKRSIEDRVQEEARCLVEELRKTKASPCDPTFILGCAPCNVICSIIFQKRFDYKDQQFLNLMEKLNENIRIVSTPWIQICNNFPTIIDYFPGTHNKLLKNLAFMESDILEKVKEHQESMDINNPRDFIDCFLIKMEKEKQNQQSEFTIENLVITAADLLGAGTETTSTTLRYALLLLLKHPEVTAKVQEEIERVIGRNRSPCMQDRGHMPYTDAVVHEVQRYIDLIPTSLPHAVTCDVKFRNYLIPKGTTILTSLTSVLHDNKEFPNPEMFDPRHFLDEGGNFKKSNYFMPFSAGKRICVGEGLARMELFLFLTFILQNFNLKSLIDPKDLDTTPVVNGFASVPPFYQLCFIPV
PostGolgi yeast – growth inhibition of a yeast mutant, post-Golgi transport screen; post-Golgi transport phenotypic cell assay; inhibition, % at 10 µM; hit rate 0.9% among 98,000; AID 739;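 note: yeast cells grown in 1536-well plates; yeast grown about 18 h at 30C before absorbance read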
PostGolgi ctrl – yeast control strain growth, post-Golgi counter-screen | efflux-deficient yeast background strain, growth absorbance A615, 16 h | inhibition, % at 10 µM | hit rate 5% among 98,000
CYP2C9 inh – inhibitors of human CYP2C9 | AID 777 | P11712 | hit rate 20% among 96,000 | CYP2C9 Supersomes, luciferin-H conversion, luminescence | inhibition, % at 5 µM;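 active = blocking of liver enzyme CYP2C9 beyond about 50% at 5 µM, limit read from the data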
CYP2C19 activ – activators of human cytochrome P450 2C19; AID 1025; P33261; 96,000 tested, under 10 active; activation factor at 5 µM; recombinant CYP2C19, luciferin-H EGE luminescence; stronger effect = higher value; 0 = fully inhibited enzyme, 1 = untreated enzyme;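 active = activation factor of at least 2 at 5 µM in the primary screen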
Large screens that a line does not name were inactive. Cut-off read from the data, not from the text of the source, unless noted: active = inhibition above about 30%; inactive = the rest.

CC(=O)c1cccc(NC(=O)N2CCCC2C(=O)Nc2cccc(C)c2C)c1 (stereo not drawn)	CYP2C19 inhib 90, CYP2C9 inh 88
CCN(CC)S(=O)(=O)c1ccc(Cc2ncc(C(F)(F)F)cc2Cl)s1	CYP2C19 inhib 83, CYP2C9 inh 59
C=C(C)c1cccc(C(C)(C)NC(=O)NCCCN2CCCC2=O)c1	none
Cc1ccc(OCCn2ccc(=O)[nH]c2=O)cc1C	none
COc1cc(C2N(c3ccc(Cl)c(Cl)c3)C(=O)C3CCCN32)cc(OC)c1OC (stereo not drawn)	none
CC1(C(=O)NC2CCCCCCC2)CCC(=O)N1CCN1CCOCC1 (stereo not drawn)	none
CNc1nc(NC)nc(-n2c(C(F)(F)F)nc3ccccc32)n1	CYP2C9 inh 64
CCOC(=O)C(C)n1cnc2c(nnn2-c2ccc(C)cc2)c1=O (stereo not drawn)	none
CC1CCN(S(=O)(=O)c2ccc(Cl)cc2Br)CC1	CYP2C19 inhib 68
NC(=O)CSc1nnc(-c2cccc(S(=O)(=O)N3CCOCC3)c2)n1C1CCCCCC1	none
COc1ccc(C2NC(=S)N3C(c4ccc(OC)cc4)NC(=S)N23)cc1 (stereo not drawn)	CYP2C19 inhib 51
O=c1c2cnn(-c3ccccc3Cl)c2ncn1Cc1cccnc1	CYP2C19 inhib 53
COc1ccc(NS(=O)(=O)c2cc(C(=O)O)ccc2C)cc1	none
CCOC(=O)c1cnc(SCC(=O)NCc2cccs2)nc1N	CYP2C19 inhib 80, CYP2C9 inh 93
COc1ccc(CN2C(=O)c3ccccc3C(/C=N/OCc3ccc(Cl)cc3)C2=O)cc1 (stereo not drawn)	CYP2C9 inh 77.7
CC(C)(C)NC(=O)c1ccnc(C(C)(C)C)c1	CYP2C19 inhib 52
COc1cccc(N(C(=O)CNC(=O)c2ccco2)C(C(=O)NC2CCCCC2)c2ccncc2)c1 (stereo not drawn)	CYP2C19 inhib 57, PostGolgi ctrl 38, CYP2C9 inh 76
O=C(CN1C(=O)CCSc2ccccc21)Nc1ccc(F)cc1	CYP2C19 inhib 94.6, CYP2C9 inh 80.3
Cc1ccc(-c2noc(CSc3nnc(-c4ccncc4)n3-c3ccc(C)cc3)n2)cc1	CYP2C19 inhib 85.9, CYP2C9 inh 84.2
CC(=O)OC(C(=O)Nc1ccccc1)C(C)S(=O)(=O)c1ccccc1 (stereo not drawn)	CYP2C19 inhib 65
O=C(NC1(C(F)(F)F)NC(=O)N(c2ccc(F)c(Cl)c2)C1=O)c1ccncc1 (stereo not drawn)	CYP2C19 inhib 82.4, CYP2C9 inh 97.7
COC(=O)C(C)Sc1nc2c(cnn2-c2ccc(C)cc2)c(=O)[nH]1 (stereo not drawn)	none
CCN1CCCC1CN(Cc1cc2cc(OC)ccc2[nH]c1=O)C(=O)NCc1ccccc1 (stereo not drawn)	none
CCOC(=O)c1cc(-c2ccccc2)sc1N	none (no result: CYP2C9 activ, CYP2C19 inhib, CYP2C9 inh, CYP2C19 activ)
Cc1cccc(C)c1NC(=O)/C(=C/c1ccco1)c1ccccc1	CYP2C9 inh 69.6
COc1cc(CC(=O)OCC(=O)Nc2cc(S(=O)(=O)N3CCCC3)ccc2Cl)cc(OC)c1OC	none
C=C(C)Cn1c(CCCNC(=O)C(C)(C)C)nc2ccccc21	none (no result: CYP2C9 activ, CYP2C19 inhib, CYP2C9 inh, CYP2C19 activ)
Cc1c(C(=O)Nc2ccc(F)cc2)oc2ccc(S(=O)(=O)N3CC(C)CC(C)C3)cc12 (stereo not drawn)	CYP2C9 inh 58
Cc1ccccc1C(=O)Nc1ccc(Br)c(C)n1	none
CC(C)CC1(C)NC(=O)N(CCN2C(=O)c3ccccc3C2=O)C1=O (stereo not drawn)	CYP2C19 inhib 75
O=C(NCc1ccccn1)c1cc2ccccn2n1	none
COc1ccc2c(c1)CCCC21NC(=O)NC1=O (stereo not drawn)	none
CCOC(=O)N1CCN(c2c(NCc3cccs3)c(=O)c2=O)CC1	none
Nc1nc(CSc2nc3ccccc3[nH]2)nc(N2CCOCC2)n1	none
CN1CCN(C(=O)c2ccccc2-c2nc(-c3ccccc3)no2)CC1	CYP2C9 inh 71
CC(C)c1ccc(N(CC(=O)NCCSC(C)(C)C)S(C)(=O)=O)cc1	CYP2C19 inhib 61.4
Clc1ccccc1C1SCC2Nc3ccccc3CN21 (stereo not drawn)	CYP2C19 inhib 87, CYP2C9 inh 53
Cc1ccc(C(C)C)c(OC(=O)/C=C/c2ccccc2)c1	none
COc1ccc(C(=O)Oc2ccc(=O)n(-c3ccccc3)n2)cc1	none
COc1cc(NS(=O)(=O)c2ccc3c(c2)n(C)c(=O)n3C)cc(OC)c1	CYP2C19 inhib 59, CYP2C9 inh 84
CCCNC(=O)NCCc1c(C)[nH]c2ccccc12	CYP2C9 activ 2.5
CC(C)(C)c1cc(NS(=O)(=O)c2ccc3c(c2)OCCO3)on1	none (no result: CYP2C9 activ, CYP2C19 inhib, CYP2C9 inh, CYP2C19 activ)
CCOC(=O)C1=C(SCC(=O)Nc2ccccc2)NC(=O)C(C#N)C12CCCCC2 (stereo not drawn)	CYP2C19 inhib 92.7, CYP2C9 inh 84.8
CCOC(=O)c1cnc(-n2nc(C)cc2C)nc1N(CC)CC	CYP2C9 inh 79
O=C(NCCCc1ccccc1)c1ccccc1	none
O=C(Nc1cccc(F)c1)c1cccc(S(=O)(=O)N2CCOCC2)c1	none (no result: CYP2C9 activ, CYP2C19 inhib, CYP2C9 inh, CYP2C19 activ)
O=c1oc2ccccc2n1CCn1c2ccccc2c2nc3ccccc3nc21	CYP2C19 inhib 78, CYP2C9 inh 64
COC(=O)c1c(CCl)noc1C(=O)NCC1CCCO1 (stereo not drawn)	none
O=C(N/N=C/c1ccc(Cl)cc1)Nc1ccccc1	none
Cc1cc(N2CCOCC2)c2c(N)c(Br)cc(C)c2n1	none
CCOC(=O)C1=C(C)NC(C)=C(C(=O)OCC)C1C(=O)OCC(=O)NC(C)C	CYP2C19 inhib 84, CYP2C9 inh 85
CCCCN(C(=S)Nc1ccccc1)C1CCS(=O)(=O)C1 (stereo not drawn)	none
Cc1cccnc1NC(=O)c1ccc2nc(N)sc2c1	none
COc1ccc2c(=O)cc(C(F)(F)C(F)(F)F)oc2c1	none
Cc1nnc(SCc2cccc(CSc3nnc(C)s3)c2)s1	none
O=C(NC1CCN(Cc2ccccc2)CC1)C1COc2ccccc2O1 (stereo not drawn)	PostGolgi yeast 70
Nc1ccccc1C#Cc1ccccc1	CYP2C19 inhib 52.6
O=C(NC1=NCCS1)c1cccs1	none
Cc1c(OCc2nn[nH]n2)ccc2c3c(c(=O)oc12)CCCC3	CYP2C19 inhib 67.1, CYP2C9 inh 93.7
Cc1oc2c(c1C(=O)NCc1cc(C(=O)O)co1)CCCC2	none
O=S(=O)(c1cccc(S(=O)(=O)N2CCN(c3ncccn3)CC2)c1)N1CCOCC1	none (no result: CYP2C9 activ, CYP2C19 inhib, CYP2C9 inh, CYP2C19 activ)
CC1CCN(Cc2csc(N)n2)CC1	none
CCOC(=O)c1sc(NC(=O)c2ccc(S(=O)(=O)N(CC)CC)cc2)nc1C	none
S=c1[nH]nc(-c2ccc(Br)cc2)n1Cc1ccco1	none
COc1ccccc1N1CCN(c2nc3ccccc3nc2C(C#N)C(=O)OC(C)C)CC1 (stereo not drawn)	CYP2C9 inh 66
Cc1cc(-c2[nH]nc3c2C(c2ccsc2)C(C#N)=C(N)O3)c(C)s1 (stereo not drawn)	CYP2C19 inhib 83.8, CYP2C9 inh 92.8
Cc1cccc(OCC2=NS(=O)(=O)c3ccccc3N2)c1	CYP2C9 inh 51.1
COc1cc(Cn2ccnc2)c(OC)cc1Cn1ccnc1	CYP2C19 inhib 78, CYP2C9 inh 73
O=C(Cn1c(=O)n(CCCC(=O)NC2CCCC2)c(=O)c2ccccc21)NCCC1=CCCCC1	CYP2C9 inh 68

High-throughput results as filed in PubChem.
